Measurements published in PubChem BioAssay (NCATS).
Records with an inconclusive call do not appear. Activity calls are given as the source filed them. Calls follow the shape of the dose curve; as a rule, active = well fitted curve in the direction sought with a large enough effect; inconclusive = small, poorly fitted or top-dose-only effect, or another doubt; inactive = no such curve, though single readings can be large; an effect the other way counts as inactive or inconclusive.

Legend:
[1] = Cellular Toxicity (caspase-3) Mesangial (AID 660); conditions: mesangial cells, normalized: DMSO 0%, 100 µM tamoxifen 100%; at 91.7 µM (top of the series);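 also: combined caspase 3 and 7 activity read by Caspase-Glo luminescence; cells exposed to compound for 16 h before the caspase read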
Outline: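 Seed cells derived from normal human renal glomeruli, incubate 5 h, add compounds across concentrations and incubate 16 h at 37 °C. Caspase 3/7 activation is then quantified by luciferase light, with AC50 derived by Hill modeling.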

[2] = Cellular Toxicity (caspase-3) SK-N-SH (AID 661);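 also: 0% = DMSO basal and 100% = 10 µM staurosporine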
Outline: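 Cells were seeded and incubated 5 hr at 37 °C, dosed with compound over a concentration range for 16 hr, then given Caspase-Glo 3/7 reagent for 1 hr at room temperature before luminescence reading.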

[3] = Cellular Toxicity (caspase-3) H-4-II-E (AID 663); conditions: H-4-II-E rat hepatoma, scaled: DMSO 0%, 100 µM tamoxifen 100%; at 92.2 µM (top of the series);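 also: cells exposed to compound for 16 hr before readout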
Outline: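 Caspase 3/7 activation measured by luminescent aminoluciferin substrate cleavage after 16 hr compound treatment of H-4-II-E cells in complete medium. Increase normalized between DMSO (basal) and 100 uM tamoxifen (100%); Hill-equation AC50 from concentration-response.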

[4] = Cellular Toxicity (caspase-3) Hek293 (AID 664); conditions: HEK293 caspase-3 activation, DMSO = 0%, 100 µM tamoxifen = 100%; at 92.2 µM (top of the series);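 also: cells exposed to compound for 16 h at 37 °C before readout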
Outline: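 qHTS, HEK293 (human embryonic kidney), 16 h cpd exposure in complete medium. Caspase-3/7 activation = luminescence increase; normalized to DMSO/100 uM tamoxifen; Hill-fit AC50.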

[5] = Cellular Toxicity (caspase-3) N2a (AID 665);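 also: compound exposure lasted 16 h at 37 °C before readout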
Outline: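 Caspase-3/7 activation, measured as increased luminescence from aminoluciferin release, is quantified in mouse N2a cells exposed to compounds for 16 h. Values are normalized to DMSO and 10 uM staurosporine, with AC50 derived by Hill modelling.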

[6] = Cellular Toxicity (caspase-3) NIH 3T3 (AID 666);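 also: 0% = DMSO basal and 100% = 100 µM tamoxifen stimulation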
Outline: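 Cells were plated at 1000 per well and incubated 5 hr at 37°C, then compound was added for 16 hr. Caspase-Glo 3/7 reagent followed for 20 min at room temperature before luminescence was read.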

[7] = Cellular Toxicity (caspase-3) Renal Proximal Tubule (AID 667); conditions: Potency: caspase-3 activation;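 also: cells exposed to compound for 16 hours at 37 °C before detection; 0% = DMSO basal and 100% = 10 µM staurosporine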
Outline: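 Luminescent caspase 3/7 signal from peptide-aminoluciferin cleavage measures apoptosis in freshly isolated rat kidney proximal tubule cells after 16 h compound exposure. Concentration-response data are normalized to DMSO and 10 uM staurosporine, and AC50 values come from Hill equation fits.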

[8] = Cell Viability - LYMP2-001 (AID 921);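 also: 0% = DMSO only and full inhibition = tetraoctylammonium bromide control wells; nearly all actives have a fitted effect of over 70% in size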
Outline: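 CellTiter-Glo luminescence (intracellular ATP) after 24 hr compound exposure at 37 C, 2500 lymphoblastoid cells/well in complete medium. AC50 fitted with standard Hill equation; tetraoctylammonium bromide positive control.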

[9] = MultiTox-Fluor Cytotoxicity Assay - LYMP1-001 - Dead Cells (AID 946)
Outline: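 Cytotoxicity as increased dead-cell protease fluorescence (bis-AAF-R110, 485/520 nm), read 60 min after MultiTox-Fluor reagent. Human lymphoblastoid line exposed 16 h; Hill-fitted AC50, with DMSO as 0% and 15 uM tetraoctylammonium bromide as 100%.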

[10] = MultiTox-Fluor Cytotoxicity Assay - LYMP1-001 - Live Cells (AID 947);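 also: 0% = DMSO only and full inhibition = tetraoctylammonium bromide control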
[11] = Cell Viability - LYMP1-002 - Assay at 16 hr (AID 948);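 also: 0% = DMSO alone and full effect = 92 µM tetraoctylammonium bromide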
Outline: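 LYMP1-002 human lymphoblastoid cells, 2500/well; 5 hr 37 C; cpd 16 hr 37 C; CellTiter-Glo 30 min RT; luminescence (ATP). Concentration-response, Hill-fit AC50. Pos ctrl tetraoctylammonium bromide.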

[12] = MultiTox-Fluor Cytotoxicity Assay - LYMP1-002 - Live Cells (AID 955); also: % is scaled to controls: 0 for no effect and ±100 for the full control effect
Outline: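 Cells were seeded at 2500 per well and incubated 5 hr. Compounds were then added for 16 hr at 37 C, followed by MultiTox-Fluor reagent for 60 min at room temperature and fluorescence reading of viable-cell protease signal.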

[13] = MultiTox-Fluor Cytotoxicity Assay - LYMP1-003 - Dead Cells (AID 961); also: nearly all actives have a fitted effect of over 70% in size
Outline: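 Dead-cell protease release, detected as bis-AAF-R110 fluorescence at 485/520 nm, was measured in LYMP1-003 cells after 16 h compound treatment at 37 C. AC50 values came from Hill-modeled qHTS curves normalized to DMSO (0%) and 15 uM tetraoctylammonium bromide (100%).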

[14] = MultiTox-Fluor Cytotoxicity Assay - LYMP1-003 - Live Cells (AID 962);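 also: cells exposed to compound for 16 hours at 37 °C; 0% = DMSO only and full loss = 92 µM tetraoctylammonium bromide; cytotoxic hits lower the live-cell protease signal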
Outline: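 Acute cytotoxicity is scored as a drop in live-cell protease activity in human lymphoblastoid LYMP1-003 cells after 16 hr compound exposure at 37 C. AC50 values come from Hill-equation modelling of concentration-response data.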

[15] = Cell Viability - LYMP1-003 - Assay at 24 hr (AID 963);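 also: plate controls were DMSO only for no effect and tetraoctylammonium bromide positive control for full effect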
Outline: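 Cytotoxicity is scored as a concentration-dependent fall in ATP-linked luciferase signal in human lymphoblastoid LYMP1-003 cells treated 24 hr at 37 C in complete culture medium.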

[16] = Cell Viability - LYMP1-003 - Assay at 40 hr (AID 964); also: % is scaled to controls: 0 for no effect and ±100 for the full control effect; nearly all actives have a fitted effect of over 60% in size
Outline: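 Luminescent ATP signal (CellTiter-Glo) served as the viability read-out after 40 hr compound treatment of human lymphoblastoid LYMP1-003 cells at 37 C. Decreases in ATP were fitted with the Hill equation to give AC50.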

[17] = Cell Viability - LYMP2-003 (AID 965);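 also: cells exposed to compounds for 24 h before reading; 0% = DMSO only and full effect = 92 µM tetraoctylammonium bromide; nearly all actives have a fitted effect of over 50% in size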
Outline: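 CellTiter-Glo luminescence (cellular ATP) after 24 h compound exposure at 37 C in complete medium; 2500 cells/well, 5 h settling beforehand. Concentration-response fitted to standard Hill equation for AC50. Tetraoctylammonium bromide served as positive control.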

[18] = Cell Viability - LYMP2-004 (AID 966);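 also: plate controls were DMSO only for no effect and tetraoctylammonium bromide control for full effect; nearly all actives have a fitted effect of over 65% in size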
Outline: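 qHTS cytotoxicity: human lymphoblastoid line, 24 hr compound treatment, 37 C, complete medium. Viability read as cellular ATP via luciferase luminescence; tetraoctylammonium bromide served as positive control.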

[19] = MultiTox-Fluor Cytotoxicity Assay - LYMP1-002 - Dead Cells (AID 960); also: nearly all actives have a fitted effect of over 60% in size
Outline: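 Cells were plated, rested 5 hr, then treated with compound dilution series for 16 hr at 37 C. After adding substrate reagent and 60 min at room temperature, dead-cell protease fluorescence gave concentration-response curves fitted by the Hill equation.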

[20] = biological target: Cytochrome P450 3A4 (Homo sapiens) (UniProt P08684); experiment: qHTS Assay for Inhibitors and Substrates of Cytochrome P450 3A4 (AID 884); also: % is scaled to controls: 0 for no effect and ±100 for the full control effect; nearly all actives have a fitted effect of over 50% in size
Sequence of Cytochrome P450 3A4 (Homo sapiens) (P08684 whole entry, looked up): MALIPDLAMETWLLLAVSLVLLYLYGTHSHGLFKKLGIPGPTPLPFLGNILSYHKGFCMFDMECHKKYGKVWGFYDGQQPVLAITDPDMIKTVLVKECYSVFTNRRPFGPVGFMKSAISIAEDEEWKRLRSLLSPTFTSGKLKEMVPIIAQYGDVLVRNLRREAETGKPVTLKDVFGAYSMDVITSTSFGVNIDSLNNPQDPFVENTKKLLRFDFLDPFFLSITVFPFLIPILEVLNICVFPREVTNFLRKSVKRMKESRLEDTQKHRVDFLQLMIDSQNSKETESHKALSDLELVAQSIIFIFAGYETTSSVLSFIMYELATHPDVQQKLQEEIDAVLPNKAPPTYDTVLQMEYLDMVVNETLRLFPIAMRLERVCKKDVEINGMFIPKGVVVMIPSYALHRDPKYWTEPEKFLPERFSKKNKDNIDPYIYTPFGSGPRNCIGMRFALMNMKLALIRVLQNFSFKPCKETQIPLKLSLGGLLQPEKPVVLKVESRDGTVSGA
Outline: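 Luminescent readout of luciferin produced by CYP3A4 (20 nM) dealkylation of Luciferin-PPXE, 25 uM (its KM). NADPH-driven reaction ran 60 min at RT after 10 min compound preincubation; data scaled to 57 uM ketoconazole as 100% inhibition.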

C[C@@H]1CC2(OC3C[C@@]4(C)C5=CC[C@H]6C(C)(C)C(O[C@@H]7OC[C@@H](O)[C@H](O)[C@H]7O)CC[C@@]67C[C@@]57CC[C@]4(C)C31)OC(O)C1(C)OC21 (stereo partly specified)
inactive: caspase-3 activation [1] -0.636% | outcome [2] | caspase-3 activation [3] 1.92% | caspase-3 activation [4] 2.55% | outcome [5] | outcome [6] | Potency [7] | Potency [8] | outcome [9] | outcome [10] | outcome [11] | outcome [12] | Potency [13] | Potency [14] | Potency [15] | Potency [16] | Potency [17] | Potency [18]

COC(=O)c1ccccc1
inactive: caspase-3 activation [1] 0.596% | outcome [2] | caspase-3 activation [3] 3.83% | caspase-3 activation [4] -1.66% | outcome [5] | outcome [6] | Potency [7] | Potency [8] | outcome [9] | outcome [10] | outcome [11] | outcome [12] | Potency [13] | Potency [14] | Potency [15] | Potency [16] | Potency [17]

CCCCCCC(=O)O
inactive: caspase-3 activation [1] -0.964% | outcome [2] | caspase-3 activation [3] 0.492% | caspase-3 activation [4] 0.189% | outcome [5] | outcome [6] | Potency [7] | Potency [8] | outcome [9] | outcome [11] | outcome [12] | outcome [19] | Potency [13] | Potency [14] | Potency [15] | Potency [16] | Potency [17] | Potency [18]

c1ccc(Nc2ccccc2)cc1
inactive: caspase-3 activation [1] -0.717% | outcome [2] | caspase-3 activation [3] 0.361% | caspase-3 activation [4] -0.415% | outcome [5] | outcome [6] | Potency [7] | Potency [20] | outcome [9] | outcome [11] | outcome [12] | outcome [19] | Potency [13] | Potency [14] | Potency [15] | Potency [16] | Potency [17] | Potency [18]

CC(C)C=O
inactive: caspase-3 activation [1] 1.06% | outcome [2] | caspase-3 activation [3] 0.472% | caspase-3 activation [4] -1.91% | outcome [5] | outcome [6] | Potency [7] | Potency [8] | outcome [9] | outcome [11] | outcome [12] | outcome [19] | Potency [13] | Potency [14] | Potency [15] | Potency [16] | Potency [17]

C=C(C)C(=O)OCC(C)O (stereo unspecified)
inactive: caspase-3 activation [1] 0.397% | outcome [2] | caspase-3 activation [3] 0.102% | caspase-3 activation [4] -1.45% | outcome [5] | outcome [6] | Potency [20] | Potency [8] | outcome [9] | outcome [10] | outcome [11] | outcome [12] | outcome [19] | Potency [14] | Potency [15] | Potency [16] | Potency [17] | Potency [18]

Cc1cc(C2(c3cc(C)c(O)cc3C)OS(=O)(=O)c3ccccc32)c(C)cc1O
inactive: caspase-3 activation [1] -0.0933% | outcome [2] | caspase-3 activation [3] 2.61% | caspase-3 activation [4] 4.58% | outcome [5] | outcome [6] | Potency [7] | Potency [8] | outcome [9] | outcome [11] | outcome [12] | Potency [13] | Potency [14] | Potency [15] | Potency [16] | Potency [17] | Potency [18]

O=Cc1ccccc1Cl
inactive: caspase-3 activation [1] -0.514% | outcome [2] | caspase-3 activation [3] 2.39% | caspase-3 activation [4] 2.31% | outcome [5] | outcome [6] | Potency [7] | outcome [9] | outcome [10] | outcome [11] | outcome [12] | outcome [19] | Potency [13] | Potency [14] | Potency [15] | Potency [16] | Potency [17] | Potency [18]

Cc1ccc(Br)cc1
inactive: caspase-3 activation [1] -0.699% | outcome [2] | caspase-3 activation [3] 0.265% | caspase-3 activation [4] 0.98% | outcome [5] | outcome [6] | Potency [20] | Potency [8] | outcome [9] | outcome [10] | outcome [11] | outcome [12] | outcome [19] | Potency [13] | Potency [14] | Potency [15] | Potency [16] | Potency [17] | Potency [18]

Clc1cc(Cl)cc(Cl)c1
inactive: caspase-3 activation [1] -0.669% | outcome [2] | caspase-3 activation [3] 0.838% | caspase-3 activation [4] 0.505% | outcome [5] | outcome [6] | Potency [20] | Potency [8] | outcome [9] | outcome [10] | outcome [11] | outcome [12] | outcome [19] | Potency [14] | Potency [15] | Potency [16] | Potency [17]

O=C(O)c1c(Cl)cccc1Cl
inactive: caspase-3 activation [1] 0.0651% | outcome [2] | caspase-3 activation [3] -0.197% | caspase-3 activation [4] 0.49% | outcome [5] | outcome [6] | Potency [20] | Potency [8] | outcome [9] | outcome [10] | outcome [11] | outcome [12] | outcome [19] | Potency [13] | Potency [14] | Potency [15] | Potency [16] | Potency [17] | Potency [18]

Cc1nc2ccc(Cl)cc2[nH]1
inactive: caspase-3 activation [1] -0.773% | outcome [2] | caspase-3 activation [3] 0.101% | caspase-3 activation [4] -1.32% | outcome [5] | outcome [6] | Potency [8] | outcome [9] | outcome [10] | outcome [11] | outcome [12] | outcome [19] | Potency [14] | Potency [15] | Potency [16] | Potency [17] | Potency [18]

Cc1cccc2ccccc12
inactive: caspase-3 activation [1] 0.763% | outcome [2] | caspase-3 activation [3] 0.93% | caspase-3 activation [4] 0.828% | outcome [5] | outcome [6] | Potency [20] | outcome [9] | outcome [10] | outcome [11] | outcome [12] | outcome [19] | Potency [13] | Potency [14] | Potency [15] | Potency [16] | Potency [17] | Potency [18]

O=C(O)c1ccc(C(=O)O)cc1
inactive: caspase-3 activation [1] -1.02% | outcome [2] | caspase-3 activation [3] 0.895% | caspase-3 activation [4] -1.8% | outcome [5] | outcome [6] | Potency [20] | Potency [8] | outcome [9] | outcome [11] | outcome [12] | outcome [19] | Potency [13] | Potency [14] | Potency [15] | Potency [16] | Potency [17] | Potency [18]

c1ccsc1
inactive: caspase-3 activation [1] -0.223% | outcome [2] | caspase-3 activation [3] 0.78% | caspase-3 activation [4] -0.842% | outcome [5] | outcome [6] | Potency [7] | outcome [9] | outcome [11] | outcome [12] | outcome [19] | Potency [13] | Potency [14] | Potency [15] | Potency [16] | Potency [17] | Potency [18]
